From PubChem
SRC3 inh: inhibitors of human steroid receptor coactivator 3 (SRC3); hit rate 0.17% among 360,000; AID 588352; HEK293 GAL4-SRC3 luciferase reporter, luminescence; Q9Y6Q9; inhibition, % at 3.6 µM;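 active = inhibition above a per-campaign cutoff, the mean of all compounds plus 3 SD, cut at about 60% in these data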;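 also: 0% = DMSO-treated cells and 100% = gossypol-treated cells at 36 µM; higher means less SRC3-driven luciferase light from the GAL4 reporter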
NCOA2 inhibitor: inhibits human steroid receptor coactivator 2. HEK293 GAL4-SRC2 luciferase reporter, luminescence. hit rate 0.17% among 370,000. AID 651957. inhibition, % at 9 µM. Q15596;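 active = inhibition above the mean inhibition of all tested compounds plus 3 SD, set per campaign, cut at about 52% in these data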;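 also: 0% = DMSO treated cells and 100% = cells given Gossypol at 36 µM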
NCOA1 inh: inhibitors of human steroid receptor coactivator 1 (SRC1). hit rate 0.12% among 360,000. AID 588354. Q15788. inhibition, % at 3.6 µM. HEK293 GAL4-SRC1 luciferase reporter, luminescence;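 active = inhibition above the campaign mean plus 3 SD, with each screening campaign given its own cutoff, cut at about 60% in these data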;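 also: 0% = DMSO treated cells and 100% = gossypol at 36 µM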
LRH-1 inv ag: NR5A2 inverse agonism in reporter assay | inhibition, % at 3.6 µM | HEK293T StAR-luciferase reporter, LRH-1 transfected, 24 h | hit rate 0.13% among 360,000;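 active = inhibition above the mean inhibition of all tested compounds plus 3 SD, cut at about 73% in these data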;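 also: 0% = DMSO wells and 100% = reporter-only cells lacking LRH-1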
GalR3 antag: antagonists of human GalR3; O60755; HEK293 GalR3-CNG cAMP membrane potential fluorescence; galR3 body fused to GalR1 C-terminus; inhibition, % at 3 µM; hit rate 0.44% among 360,000;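 active = inhibition above the screen-wide average plus 3 SD, cut at about 13% in these data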;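 also: forskolin and galanin both at EC90 stimulate the cells; cAMP rise reported by CNG channel membrane potential dye signal; 0% = forskolin plus galanin with DMSO and 100% = forskolin alone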
NR2F2 inh: blocks human COUP-TFII nuclear receptor. P24468. inhibition, % at 8.6 µM. HEK293T NGFI-A luciferase reporter, luminescence. AID 686940. hit rate 0.7% among 370,000;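 active = inhibition above a per-plate cutoff, mean inhibition of test wells between control levels plus 3 SD, cut at about 38% in these data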;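 also: cells cotransfected with COUP-TFII expression vector driving the NGFI-A reporter; 0% = median of COUP-TF2 test wells and 100% = reporter-only cells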
GalR3 antag conf: confirmation of human galanin receptor 3 antagonists. shares compounds with GalR3 antag. HEK293 GalR3 CNG cAMP biosensor, membrane potential fluorescence; galR3 fused to GalR1 carboxy tail; challenged with forskolin and galanin at EC90. inhibition, % at 3 µM. hit rate 59% among 1,600. AID 652245;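 active = inhibition above the primary screen's cutoff, the mean inhibition of all screened compounds plus 3 SD, cut at about 13% in these data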;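 also: 0% = forskolin plus galanin and 100% = forskolin alone with DMSO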
HEK-CNG parental: parental cell agonism counter-screen for GalR3 antagonists. shares compounds with GalR3 antag. HEK293-CNG parental cells, cAMP membrane potential fluorescence; normalised: DMSO wells 0%, forskolin wells 100%. activation, % at 3 µM. hit rate 10% among 1,600; in the data active = activation above about 1.3%
* marks the source's active call; other numbers are inactive results; . = not tested or not shown. Shown are actives, neighbours in structure and some others; about 1.1% of the full set was active somewhere.

SMILES	SRC3 inh	NCOA2 inhibitor	NCOA1 inh	LRH-1 inv ag	GalR3 antag	NR2F2 inh	GalR3 antag conf	HEK-CNG parental
Cc1nnc(C)n1N=Cc1ccc(Cl)c([N+](=O)[O-])c1	.	7	.	.	.	-19	.	.
CCOc1ccccc1NC(=O)C(NCC1CCCCC1)c1ccccc1 (stereo not drawn)	17	15	1	7	-5	11	.	.
COc1ccc(COC(=O)C2=C(C)NC(=O)NC2c2cc(Br)c(O)c(OC)c2)cc1 (stereo not drawn)	2	-2	-8	10	29*	-34	35*	0
NC(Cc1ccc(Cl)cc1)c1csc(NC(=O)NCCc2ccccc2)n1 (stereo not drawn)	-13	3	15	-14	-8	-9	.	.
Cc1cccc(C)c1NC(=O)c1cc(S(=O)(=O)N2CCc3ccccc32)cn1C	5	12	-9	-21	.	-18	.	.
CC(C)NS(=O)(=O)c1ccc(OCC(=O)N2CCCC2)cc1	8	-14	-16	9	-2	7	.	.
O=C(c1ccco1)N1CCC(Oc2cccnc2)CC1	.	-47	.	.	.	15	.	.
O=C(NCCN1CCC(n2c(=O)[nH]c3cc(Cl)ccc32)CC1)c1ccc(F)cc1	.	16	.	.	-9	6	.	.
CCCN(CCC)C(=O)C(CCC(=O)O)NC(=O)c1ccccc1 (stereo not drawn)	-6	16	3	7	.	3	.	.
COc1cccc(N2CCN(CC(=O)NCc3ccccc3C)CC2)c1	.	-2	.	.	.	3	.	.
C=CCn1c(COc2cccc(C)c2)nnc1SCC(=O)c1c(N)n(C)c(=O)n(C)c1=O	-6	1	-10	1	9	-8	.	.
COc1ccc(-c2cc([C@H]3[C@@H]4C=CCC[C@@]4(C)C(=O)N3Cc3ccccc3)ccc2F)cc1OC	9	-14	3	14	20*	14	12	1
Cc1nc(SCc2nc3ccccc3[nH]2)c2oc3ccc(Br)cc3c2n1	-6	-11	1	9	14*	1	28*	1
C=CCn1c(COc2ccccc2)nnc1SCC(=O)c1ccc(-c2ccccc2)cc1	.	5	.	.	.	5	.	.
CCC[C@H]1[C@@H](NC(=O)c2ccc(N(C)C)cc2)CC[C@@]23CCCN2C(=O)CCC[C@@H]13	.	.	.	.	.	1	.	.
CC(Oc1ccc(Cl)cc1)C(=O)/C=C/N(C)C (stereo not drawn)	-8	-16	11	4	-5	6	.	.
CC1(CSc2ccccc2)CC(=O)N1 (stereo not drawn)	-22	-22	0	22	21*	-32	29*	0
CCOCCCNC(=S)N1CCN(Cc2ccc3c(c2)OCO3)CC1	11	27	9	6	15*	-3	1	0
Cc1ccc(C2C(C(=O)c3cccs3)=C(O)C(=O)N2c2nnc(C)s2)cc1 (stereo not drawn)	-50	-17	-23	-52	13*	-24	18*	0
CC(C)SCCCOc1ccc(C(C)(C)C)cc1	-9	6	-12	9	.	-2	4	0
CC(C)N1CCN(Cc2ccc(C#CCCO)cc2)CC1CCO (stereo not drawn)	-6	1	4	10	-1	-7	.	.
CCN1CCCC1CNCc1cc(OC)c(OC)c(OC)c1 (stereo not drawn)	-3	0	4	11	-7	18	.	.
COc1ccc(S(=O)(=O)NCc2ccccn2)cc1	-8	-28	-3	-15	15*	1	20*	0
CCOc1cc(/C=N/NC(N)=O)cc(Br)c1OCC(=O)Nc1ccccc1C	-30	-3	-72	19	69*	-4	40*	0
